According to PubChem BioAssay AID693 (University of Pittsburgh Molecular Library Screening Center, 2007):
In all, about 97,000 compounds went through this assay and about 130 (0.13%) were called active. Cut-off read from the data, not from the text of the source: active = inhibition above about 34% (passing the limit was not always enough); inactive = the rest. The entries come from a sample that favours actives as a whole.

biological target: Serine/threonine-protein kinase PLK1 (Homo sapiens) (UniProt P53350); assay: Plk1 polo box domain binding inhibitors, primary screen, biochemical, fluorescence polarization (AID 693); settings: Plk1 PBD phosphopeptide binding, hits give high values,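 tested at about 20 µM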
Sequence (P53350 whole entry, looked up, the tested form may be a part): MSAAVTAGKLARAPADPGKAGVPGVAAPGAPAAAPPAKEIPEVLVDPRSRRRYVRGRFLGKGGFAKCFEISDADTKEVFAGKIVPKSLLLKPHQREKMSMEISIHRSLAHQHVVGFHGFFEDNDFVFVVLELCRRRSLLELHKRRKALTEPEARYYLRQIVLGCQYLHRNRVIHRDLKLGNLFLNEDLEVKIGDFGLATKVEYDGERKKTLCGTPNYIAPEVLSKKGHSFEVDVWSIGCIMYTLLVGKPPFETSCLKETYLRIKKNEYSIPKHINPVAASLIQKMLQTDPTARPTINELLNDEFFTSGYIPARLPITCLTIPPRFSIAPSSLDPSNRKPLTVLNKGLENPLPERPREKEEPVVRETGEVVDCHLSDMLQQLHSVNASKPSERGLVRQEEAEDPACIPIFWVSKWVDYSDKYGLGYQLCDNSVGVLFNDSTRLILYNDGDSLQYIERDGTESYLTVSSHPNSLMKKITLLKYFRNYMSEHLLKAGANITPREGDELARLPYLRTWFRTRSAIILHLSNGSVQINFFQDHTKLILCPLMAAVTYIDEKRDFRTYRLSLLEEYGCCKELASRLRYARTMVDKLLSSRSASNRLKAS

inhibition, inactive:
CN1CC(c2ccccc2)C2(COc3ccccc3C2=O)C12C(=O)Nc1ccccc12 (centres undefined) 5%, CCOc1cc(CNCCN(C)C)c(Cl)cc1OCC(=O)NCCc1ccccc1 9.84%, Cc1ccc(S(=O)(=O)Oc2ccc(/C=N/NC(=O)c3c(Cl)cnn3C)cc2)cc1 14.5%, CCS(=O)(=O)Nc1ccc(C2=NN(S(=O)(=O)c3ccc(F)cc3)C(c3ccco3)C2)cc1 (centres undefined) 11%, Cc1ccc2[nH]c(=O)c(CN(CCCN(C)C)C(=O)Nc3cccc(Cl)c3)cc2c1 3.64%, Brc1ccc(/C=N/N2CCN(C3c4ccccc4-c4ccccc43)CC2)s1 -17.6%, O=C(OCc1cn(-c2ccc(Cl)c(Cl)c2)nn1)c1ccccc1Cl 1.36%, O=C(N/N=C/c1ccc(O)cc1)/C(=C/c1ccc([N+](=O)[O-])cc1)NC(=O)c1ccccc1 -6.05%, CCOC(=O)C(=O)Nc1nc(-c2ccccc2)c(CC)s1 12.1%, N#Cc1ccccc1CN1C(=O)S/C(=C/c2cccn2-c2cccc(C(=O)O)c2)C1=O -6.67%, Cc1nn(CCOc2ccccc2)c(=O)n1-c1ccccc1F 8.4%, O=c1c2ccccc2nnn1CSc1nnnn1-c1ccccc1 -3.85%, Cc1cc2nnc(SCC(=O)N3CCN(c4ccccc4)CC3)n2c(N)n1 -15.4%, O=C(N/N=C/c1ccc(O)c(O)c1)C1c2ccccc2Oc2ccccc21 -30.1%, N#Cc1ccsc1NC(=O)CN1CCCCC1 -12.8%, Cc1[nH]c(=O)c(C(=O)/C=C/c2ccccc2)c2c1CCCC2 -8.98%, COC(=O)c1nc2ccccc2s1 -0.85%, CCOC(=O)C1(S(=O)(=O)c2ccc(Cl)cc2)CCN(Cc2ccccc2)CC1 -3.07%, CC(=O)c1ccc2c(ccc3ccccc32)c1 -3.5%, Cn1c(N)c(C(=O)COC(=O)C23CC4CC(CC(C4)C2)C3)c(=O)n(C)c1=O -3.11%, O=C(CCc1ccc(S(=O)(=O)NC2CCCCC2)cc1)NCc1ccccc1 10.4%, O=[N+]([O-])c1ccc(NCCCN2CCOCC2)c(Cl)c1 -38.6%, CCCCCCC(=O)Nc1nc(C)c(-c2csc(Nc3cccc(OC)c3)n2)s1 -14.7%, O=C(Nc1ccc(Cl)cc1)c1cc2nc(C3CC3)cc(C(F)(F)F)n2n1 6.19%, COc1ccc(C(=O)Nc2ccc(CN3CCOCC3)cc2)cc1 -5.41%, CC(C)(C)NC(=O)Cn1cnc([N+](=O)[O-])n1 -13.3%, COc1ccc(C2=NOC3(CC(=O)N(c4ccc(C)cc4)C3=O)C2)cc1 (centres undefined) 13.3%, CCOc1cc(/C=C2/N=C(c3ccc(C(C)(C)C)cc3)OC2=O)cc(Cl)c1OS(C)(=O)=O -6.59%, Cc1ccc(NC(=O)N2CCC(O)(c3cccnc3)CC2)cc1 2.21%, CC(=O)c1ccc(Cc2ncc(C(F)(F)F)cc2Cl)s1 25.2%, CC(C)(C)NS(=O)(=O)CC12CCC(CC1=O)C2(C)C (centres undefined) -2.53%, O=C(CSCc1ccc(Cl)cc1)N1CCN(Cc2ccc3c(c2)OCO3)CC1 -16.3%, Cn1c(=O)n(C)c2cc(/C=N/NC(=O)c3cccc(Br)c3)ccc21 -16.4%, CCOC(=O)C1CSC(CC(=O)Nc2ccc(OCC)cc2)C(=O)N1 (centres undefined) 13.9%, O=C1c2ccccc2C(=O)c2c1cccc2N1CCN(Cc2ccccc2)CC1 -20.8%, O=C(CCn1c(SCC(=O)c2ccccc2)nc2ccccc2c1=O)NCc1ccc(F)cc1 4.81%, O=C(Nc1ccccc1-c1nnn(CC(=O)N2CCCc3ccccc32)n1)c1cccc(Cl)c1 -7.34%, COC(=O)c1ccc(C(=O)OC)c(NC(=S)N2CCCCC2)c1 -20.3%, CN(CC(=O)Nc1cccc2c1CCCC2)S(=O)(=O)c1ccc(Cl)cc1 -30%, CC(C)Oc1ccc(CCc2n[nH]c(=S)n2Cc2ccccc2)cc1 -2.84%, C=C(Cl)COC(=O)C1C2C=CC(C2)C1C(=O)O (centres undefined) 3.3%, CC1CCCN(C(C(=O)Nc2ccc(C(C)C)cc2)c2ccc3c(c2)OCO3)C1 (centres undefined) -23.5%, Cc1nn(C)cc1/C=C1\CCC/C(=C\c2cn(C)nc2C)C1=O -18.6%, CCCCCN1CC(O)=C(c2ccccc2)C1=N -1.22%, CCOC(=O)c1cc2n(c1C)-c1ccccc1C2=O -27.7%, Cc1nc2ccccc2c(-c2ccccc2)c1C(=O)c1ccccc1 -0.63%, Cc1cc(C)c(S(=O)(=O)NCC2CCC(C(=O)NCc3ccc4c(c3)OCO4)CC2)c(C)c1 (centres undefined) -7.41%, COc1cc(C(=S)N2CCOCC2)cc(OC)c1OC(=O)c1cc([N+](=O)[O-])cc([N+](=O)[O-])c1 -2.97%, Cc1cccc(N(C(=O)c2ccc(CN3CCOCC3)o2)C(C(=O)NC2CCCCC2)c2ccc(F)cc2)c1 (centres undefined) 10.4%, Cc1nc2cc(NC(=O)NCc3ccccc3)ccc2o1 -8.52%, CC(C)CCNC(=O)Cn1c(=O)oc2cc(S(=O)(=O)N3CC(C)CC(C)C3)ccc21 (centres undefined) -16.6%, CC(C)OC(=O)c1c(NC(=O)c2ccco2)sc2c1CCCC2 -34.8%, CCC(C)(C)c1ccc(Oc2ccc(NC(=O)COC(=O)C3=COCCO3)cc2)cc1 1.77%, CC1(C)CC(CC(=O)O)C(=O)O1 (centres undefined) -18.7%, O=C1CCN(C(=O)Nc2ccccc2)N1 11.2%, Cc1noc(/C=C/c2ccco2)c1S(=O)(=O)N1CCC(C(=O)N2CCc3ccccc32)CC1 -18.1%, CC(C)(C)NS(=O)(=O)c1ccc(NC(=O)NC2CCCCC2)cc1 -21.3%, COc1cc(/C=N\NC(=O)CNC(=O)c2cccc([N+](=O)[O-])c2)ccc1O -17.4%, N#CCSc1nc2ccc(N3CCOCC3)cc2c(=O)n1CCc1ccccc1 -3.34%
